In PubChem BioAssay AID623992 (NMMLSC, 2012):
Potency and affinity values are given separately. Active and inactive are the calls of the source.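 The calls were made as follows: active = compounds whose fitted half-maximal effective concentration for blocking dye efflux is below 100 µM; inactive = the rest.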

Molecular target: Benomyl/methotrexate resistance protein (Candida albicans) (UniProt P28873)
Assay: Candida albicans Mdr1 pump blockade titration – singleplex, Cherry Pick2 set, dose response (AID 623992)
Details: S. cerevisiae AD/CaMDR1, Nile Red efflux, flow cytometry; series mostly up to 100 µM

Sequence of Benomyl/methotrexate resistance protein (Candida albicans) (P28873 whole entry, looked up): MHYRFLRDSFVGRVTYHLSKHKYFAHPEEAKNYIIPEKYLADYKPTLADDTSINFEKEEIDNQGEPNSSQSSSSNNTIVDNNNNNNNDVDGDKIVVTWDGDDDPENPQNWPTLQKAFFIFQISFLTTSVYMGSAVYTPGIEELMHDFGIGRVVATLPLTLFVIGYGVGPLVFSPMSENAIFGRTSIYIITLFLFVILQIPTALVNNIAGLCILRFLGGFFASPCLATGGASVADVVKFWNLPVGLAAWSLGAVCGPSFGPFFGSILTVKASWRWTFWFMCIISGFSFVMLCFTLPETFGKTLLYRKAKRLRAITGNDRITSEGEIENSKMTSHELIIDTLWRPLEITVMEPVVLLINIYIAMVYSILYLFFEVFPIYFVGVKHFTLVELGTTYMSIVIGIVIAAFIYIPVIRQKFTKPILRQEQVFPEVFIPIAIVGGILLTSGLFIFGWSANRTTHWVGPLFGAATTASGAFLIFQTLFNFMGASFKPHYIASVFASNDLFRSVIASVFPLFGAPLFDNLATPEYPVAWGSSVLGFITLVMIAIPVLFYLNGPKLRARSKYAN

outcome, inactive:
COc1ccc(CN2C(=O)C(C)Nc3ncnc(N4CCN(c5ccccc5)CC4)c32)cc1 (stereo not given)
CN1Cc2cc(C(=O)c3ccccc3O)cnc2NC1=O
O=C(Nc1ccccc1)C1=C[C@@H](c2ccc(Br)cc2)C[C@@H](OCCCCO)O1
COc1cc(OC)c2ccc(=O)oc2c1C(CCN1CCCC(C)C1)c1ccc(N(C)C)cc1 (stereo not given)
COc1ccc(CCOC(=O)c2ccc(N)c([N+](=O)[O-])c2)cc1
NC1=NC[C@H](Cc2ccccc2)N1CCCCC1CCCCC1
O=C(NC1CCCc2c1cnn2-c1ccccc1F)c1ccccn1 (stereo not given)
CC(C)C(=O)N1CCC2(CC1)Oc1ccc(F)cc1C(=O)C21CC(c2ccccc2)=NO1 (stereo not given)
Cc1ccc(CNC(=O)C2CCC(CNc3nc(=S)[nH]c4ccccc34)CC2)cc1 (stereo not given)
CC(C)C(=O)N1CCC2(CC1)Oc1ccc(Cl)cc1C(=O)C21CC(c2ccc(Cl)cc2)=NO1 (stereo not given)
O=C(C[n+]1cc(-c2ccccc2)n2c1CCC2)N1c2ccccc2Sc2ccccc21
COc1ccc(OC)c2sc(NC(=O)c3ccc(Br)s3)nc12
O=C(CSc1nnc(Cc2cccs2)n1Cc1ccco1)Nc1cccc(Cl)c1
COc1ccc(-c2sc3ccccc3c2-c2ccc(OCCN(C)C)cc2)cc1
Cc1ccc2c(c1)[C@H]1[C@H](CO2)[C@H](c2ccccc2)[C@]2(C)C(=O)Nc3cc(F)c(F)cc3C(=O)N12
